The nature of test [1]: AP1 Signaling Pathway (AID 357).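 Note: ME-180 reporter cells stimulated with EGF at its EC50 level; % is set by controls: 0 for no effect and ±100 for the full control effect.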 An outline of the steps: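 Beta-lactamase reporter under AP-1 response element, ME-180 background. Stimulus: EC50 EGF. Compound exposure 5 h, 37 °C. Detection: CCF4, 2.5 h RT, 460/530 nm. Values: AC50 from titration.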
Test [2] has as its target Cytochrome P450 1A2 (Homo sapiens) (UniProt P05177). Kind of test: p450-cyp1a2 (AID 410; calls by dose curve; note: potency is the fitted concentration of half-maximal effect;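 for activity change, negative = inhibition: -100% = full effect of reference inhibitor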). An outline of the steps: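 Inhibition was calculated relative to 57 uM furafylline (full inhibition). The reaction used human CYP1A2 at 20nM with Luciferin-ME at its Km, 100uM, driven by an NADPH-regenerating system for 60 min at room temperature.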
Test [3] in a line: NFAT Signaling Pathway (AID 444).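 Note: carbachol stimulus at about its EC50 of 1 µM final; % is set by controls: 0 for no effect and ±100 for the full control effect.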 The note with it: Jurkat NFAT-bla M1, carbachol, beta-lactamase ratio, 5 h; at 17.2 µM (top of the series). Summed up:
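Jurkat cells carrying an NFAT-driven β-lactamase reporter and co-transfected muscarinic M1 receptor were treated with compound plus carbachol (1 uM final, an EC50 level) for 5 h at 37 °C. CCF4 loading followed for 1 h at RT; 460/530 nm ratio gave %activity.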

Test [4] can be described thus: Stat Signaling Pathway (AID 446).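 Note: ME-180 cervical cancer cells given 40 pM IL-6 alongside compound; SIE-controlled beta-lactamase reporter measured as 460/530 nm FRET emission ratio; % is set by controls: 0 for no effect and ±100 for the full control effect.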 Summed up: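 ME-180 SIE-bla cells; overnight plating; cpd + IL-6 40 pM, 5 h, 37 C; LiveBLAzer 2.5 h RT; 460/530 nm emission ratio. Normalized to 300 pM IL-6 and 125 nM JAK inhibitor controls.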
Test [5] addresses Glucocorticoid receptor (Homo sapiens) (UniProt P04150). Kind of test: GR-GFP Redistribution (AID 450;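 active = compounds whose dose series gives a full or clear partial fitted curve of increased nuclear translocation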; note: potency is the fitted concentration of half-maximal effect). Conditions: U2OS GR-GFP nuclear translocation, laser cytometry, 2 h.
The target is the same in test [6]. In words: GR-EFC Redistribution (AID 451; calls by dose curve; note: potency is the fitted concentration of half-maximal effect). The note with it: CHO-K1 GR-EFC translocation, beta-gal luminescence, 2 h. Summed up: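 CHO-K1 cells stably expressing nuclear-localized β-gal enzyme acceptor and GR fused C-terminally to the enzyme donor fragment; ligand-driven nuclear translocation restores β-gal by complementation. Compounds titrated up to 46 uM final, 2 h at 37 °C; luminescence read.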

Test [7] has as its target Mitogen-activated protein kinase 10 (Mus musculus) (UniProt Q61831). In words: JNK3 AlphaScreen Assay (AID 530).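 Note: kinase came from lysate of stimulated human HepG2 cells; signal reports phosphorylation of biotinylated GST-cJun 1-79 at Ser73 with 10 µM ATP; % is set by controls: 0 for no effect and ±100 for the full control effect.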 Summed up: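 JNK3 came from HepG2 lysates pre-activated with IL-1beta and TNF-alpha and phosphorylated biotinylated GST-cJun (1-79) at 10 uM ATP, pH 7.6, room temperature. Compounds were titrated. AlphaScreen signal used anti-phospho-cJun (Ser73) antibody.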

In test [8] the target is 3',5'-cyclic-AMP phosphodiesterase 4B (Homo sapiens) (UniProt Q07343). Kind of test: qHTS Assay for Inhibitors of PDE-IV (AID 607; active = well fitted activation curve with a large enough effect in the main read-out, with a control signal flat, not every such curve was filed as active; note: % of control where 0% means no effect). An outline of the steps:
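ACTOne HEK293 cells carry a modified cAMP-gated CNG channel and express endogenous PDE4; plated 1000 cells/well, compounds up to 22.9 uM final. Membrane-potential dye fluorescence (ex 535/em 590) was read; parental cells received 10 uM forskolin + 100 uM RO 20-1724.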

Test [9] in a line: qHTS Assay for Lipid Storage Modulators (AID 1519; calls by dose curve). Conditions: Drosophila S3 cells, BODIPY lipid droplet/cell ratio, laser cytometry, cells loaded with oleic acid; for activity change, negative = inhibition: at 25.7 µM (top of the series). An outline of the steps: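 Cells seeded at 5,000 per well were treated with compounds over a concentration series and loaded with oleic acid (400 uM, as added). Lipid droplet fluorescence (488 nm excitation, 500-530 nm channel) was read by laser-scanning cytometry and normalized to 20 uM Triacsin C.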

Test [10] concerns the target Ubiquitin carboxyl-terminal hydrolase 1 (Homo sapiens) (UniProt O94782). Kind of test: Inhibitors of USP1/UAF1: Pilot qHTS (AID 504865; active = well fitted curve in the direction sought with a large enough effect; an effect the other way counts as inactive or inconclusive;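 note: rhodamine fluorescence freed from ubiquitin-rhodamine substrate followed over time; top concentration of the series differs between compounds; % is set by controls: 0 for no effect and ±100 for the full control effect; nearly all actives have a fitted effect of over 35% in size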). Summed up: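 USP1/UAF1 complex (1nM) preincubated with compound 15 min at room temperature, then Ub-Rho substrate (150nM final) added. Fluorescence read kinetically at 480/540 nm, 6 reads every 60 seconds. Buffer: 50mM HEPES pH 7.8, 0.5mM EDTA, 0.1 mg/ml BSA, 1mM TCEP, 0.01% Tween-20.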

The target of test [11] is Cytochrome P450 3A4 (Homo sapiens) (UniProt P08684). In words: qHTS Assay for Inhibitors and Substrates of Cytochrome P450 3A4 (AID 884; active = well fitted curve in the direction sought with a large enough effect; an effect the other way counts as inactive or inconclusive; note: % is set by controls: 0 for no effect and ±100 for the full control effect; nearly all actives have a fitted effect of over 50% in size). An outline of the steps:
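20 nM human CYP3A4 with 25 uM Luciferin-PPXE (at KM) in 200 mM KPO4, preincubated 10 min with compound; NADPH regeneration started a 60 min RT reaction. Luciferin detected by luminescence, normalized to 57 uM ketoconazole as full inhibition.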

For test [12] the target is unchanged. Kind of test: qHTS Assay for Activators of Cytochrome P450 3A4 (AID 885; active = well fitted curve in the direction sought with a large enough effect; an effect the other way counts as inactive or inconclusive; note: nearly all actives have a fitted effect of over 65% in size; note: potency is the fitted concentration of half-maximal effect). An outline of the steps:
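20nM CYP3A4 + 25uM Luciferin-PPXE (=KM), 200mM KPO4; cpd 10 min RT; NADPH regen, 60 min RT; stop w/ detection buffer, 20 min; luminescence. Normalized to 57 uM ketoconazole.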

The target in test [13] is Luciferin 4-monooxygenase (Photinus pyralis) (UniProt P08659). In words: Biochemical firefly luciferase enzyme assay for NPC (AID 624030; active = well fitted curve in the direction sought with a large enough effect; an effect the other way counts as inactive or inconclusive;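 note: purified P. pyralis luciferase at 10 nM with luciferin and ATP substrate; 0% = DMSO and -100% = full luciferase inhibition by PTC124 control; nearly all actives have a fitted effect of over 70% in size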). An outline of the steps: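 Counter-screen for direct inhibition of the luciferase enzyme by approved-drug library compounds, run at 10 nM enzyme in 50 mM Tris acetate (final). Luminescence was read within 5 min of enzyme-buffer addition and normalized to PTC124 versus DMSO (0%).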

A short description of test [14]: S16 Schwann cell PMP22 intronic element firefly luciferase assay (AID 624032; active = well fitted curve in the direction sought with a large enough effect; an effect the other way counts as inactive or inconclusive;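 note: plate controls were DMSO for no effect and PTC124 positive control mean for full effect; nearly all actives have a fitted effect of over 30% in size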). Summed up:
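Rat S16 Schwann cells stably carrying a PMP22 intronic element-driven Fluc reporter were seeded overnight, then exposed to compounds for 24 h at 37 °C. Luminescence was normalized to PTC124 (positive control) and DMSO (0% activity).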

Test [15] in a line: qHTS profiling for inhibitors of Plasmodium falciparum proliferation (AID 504749; active = well fitted curve in the direction sought with a large enough effect; an effect the other way counts as inactive or inconclusive;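 note: 0% = DMSO vehicle and full inhibition = artemisinin control; nearly all actives have a fitted effect of over 60% in size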). Conditions: P. falciparum in erythrocytes, SYBR Green DNA, 72 h, at 12.8 µM (top of the series). An outline of the steps: (§1)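 P. falciparum-infected erythrocytes (0.3% parasitemia, 2.5% hematocrit final) were exposed to compounds for 72 h at 37 C in 5% CO2, then lysed with SYBR Green buffer overnight at room temperature; parasite DNA fluorescence was normalized to artemisinin and DMSO controls.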

For a further test, the system named is C2A. Described as above. The note with it: P. falciparum in erythrocytes, SYBR Green DNA, 72 h; series mostly up to 28.7 µM. Summed up:
as §1

The test system of the next test is CP185. The description is as above. The note with it: P. falciparum in erythrocytes, SYBR Green DNA, 72 h; series mostly up to 28.7 µM. Summed up: as §1
Another test concerns FAB9. Described as above. The note with it: P. falciparum in erythrocytes, SYBR Green DNA, 72 h; series mostly up to 28.7 µM. An outline of the steps: as §1
The mark [16] stands for this setting: measured here: cell count channel max response.
The mark [17] stands for this setting: measured here: lipid channel max response.

Where “and” joins values, the source holds several entries; their conditions need not be identical. Identical values can stand only once. Inconclusive results are not listed. Calls of active or inactive are those of the source. Unless noted, calls come from the whole dose curve; as a rule, active = well fitted curve in either direction with a large enough effect (not every such curve was filed as active); inconclusive = small, poorly fitted or top-dose-only effect, or another doubt; inactive = flat fitted curve, though single readings scatter.

3',5'-cyclic-AMP phosphodiesterase 4B (Homo sapiens), sequence (Q07343 whole entry, looked up): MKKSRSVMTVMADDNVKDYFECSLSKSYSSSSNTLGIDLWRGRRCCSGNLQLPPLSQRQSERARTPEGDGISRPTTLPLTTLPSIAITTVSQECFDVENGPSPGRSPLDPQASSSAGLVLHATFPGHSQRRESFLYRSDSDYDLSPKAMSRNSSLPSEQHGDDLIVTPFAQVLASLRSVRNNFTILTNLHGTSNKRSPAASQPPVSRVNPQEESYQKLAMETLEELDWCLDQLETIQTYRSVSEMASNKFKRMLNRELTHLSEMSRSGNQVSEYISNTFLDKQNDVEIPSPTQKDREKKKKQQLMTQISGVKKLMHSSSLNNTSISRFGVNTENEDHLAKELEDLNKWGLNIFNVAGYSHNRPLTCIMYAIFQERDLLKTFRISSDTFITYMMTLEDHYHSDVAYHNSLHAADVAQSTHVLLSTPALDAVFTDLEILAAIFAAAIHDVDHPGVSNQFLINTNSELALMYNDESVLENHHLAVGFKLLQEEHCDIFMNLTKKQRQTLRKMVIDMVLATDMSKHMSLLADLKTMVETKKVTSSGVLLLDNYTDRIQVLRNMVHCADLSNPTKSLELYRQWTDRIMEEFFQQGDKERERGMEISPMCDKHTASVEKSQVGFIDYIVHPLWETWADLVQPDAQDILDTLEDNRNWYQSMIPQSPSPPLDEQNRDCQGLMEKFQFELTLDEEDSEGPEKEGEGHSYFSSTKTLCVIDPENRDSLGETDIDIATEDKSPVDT
Cytochrome P450 1A2 (Homo sapiens), sequence (P05177 whole entry, looked up): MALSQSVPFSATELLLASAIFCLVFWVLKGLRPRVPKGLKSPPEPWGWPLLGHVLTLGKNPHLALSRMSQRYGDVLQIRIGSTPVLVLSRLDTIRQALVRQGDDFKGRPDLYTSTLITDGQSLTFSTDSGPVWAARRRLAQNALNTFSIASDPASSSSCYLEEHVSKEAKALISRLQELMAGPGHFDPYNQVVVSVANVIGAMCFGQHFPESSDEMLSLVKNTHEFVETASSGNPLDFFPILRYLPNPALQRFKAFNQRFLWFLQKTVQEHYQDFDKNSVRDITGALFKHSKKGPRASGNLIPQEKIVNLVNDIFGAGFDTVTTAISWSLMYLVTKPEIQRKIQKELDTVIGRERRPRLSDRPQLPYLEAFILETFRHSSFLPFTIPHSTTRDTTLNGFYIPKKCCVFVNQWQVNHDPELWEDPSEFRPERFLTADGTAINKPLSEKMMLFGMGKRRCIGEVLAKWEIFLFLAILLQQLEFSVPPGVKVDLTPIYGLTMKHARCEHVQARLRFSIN
Ubiquitin carboxyl-terminal hydrolase 1 (Homo sapiens), sequence (O94782 whole entry, looked up): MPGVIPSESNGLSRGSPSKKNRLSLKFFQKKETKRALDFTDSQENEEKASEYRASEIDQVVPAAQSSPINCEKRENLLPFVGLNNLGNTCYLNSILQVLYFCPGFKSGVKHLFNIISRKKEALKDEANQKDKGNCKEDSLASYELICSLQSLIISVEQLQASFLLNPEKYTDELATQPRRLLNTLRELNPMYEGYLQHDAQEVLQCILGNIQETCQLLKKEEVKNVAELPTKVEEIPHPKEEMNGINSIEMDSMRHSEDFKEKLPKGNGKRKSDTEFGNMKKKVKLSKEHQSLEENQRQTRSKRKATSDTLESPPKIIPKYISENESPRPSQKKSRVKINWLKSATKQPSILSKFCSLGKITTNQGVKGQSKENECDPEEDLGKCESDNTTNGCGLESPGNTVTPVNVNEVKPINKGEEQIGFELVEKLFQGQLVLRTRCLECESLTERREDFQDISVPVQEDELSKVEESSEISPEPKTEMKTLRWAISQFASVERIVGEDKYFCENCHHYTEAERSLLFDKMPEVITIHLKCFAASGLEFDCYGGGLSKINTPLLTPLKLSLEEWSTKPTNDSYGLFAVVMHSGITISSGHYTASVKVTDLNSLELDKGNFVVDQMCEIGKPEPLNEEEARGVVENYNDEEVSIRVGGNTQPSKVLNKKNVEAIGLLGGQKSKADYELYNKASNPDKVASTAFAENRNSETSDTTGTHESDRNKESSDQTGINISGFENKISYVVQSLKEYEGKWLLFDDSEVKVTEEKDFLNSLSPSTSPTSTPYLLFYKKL
Glucocorticoid receptor (Homo sapiens), sequence (P04150 whole entry, looked up, the tested form may be a part): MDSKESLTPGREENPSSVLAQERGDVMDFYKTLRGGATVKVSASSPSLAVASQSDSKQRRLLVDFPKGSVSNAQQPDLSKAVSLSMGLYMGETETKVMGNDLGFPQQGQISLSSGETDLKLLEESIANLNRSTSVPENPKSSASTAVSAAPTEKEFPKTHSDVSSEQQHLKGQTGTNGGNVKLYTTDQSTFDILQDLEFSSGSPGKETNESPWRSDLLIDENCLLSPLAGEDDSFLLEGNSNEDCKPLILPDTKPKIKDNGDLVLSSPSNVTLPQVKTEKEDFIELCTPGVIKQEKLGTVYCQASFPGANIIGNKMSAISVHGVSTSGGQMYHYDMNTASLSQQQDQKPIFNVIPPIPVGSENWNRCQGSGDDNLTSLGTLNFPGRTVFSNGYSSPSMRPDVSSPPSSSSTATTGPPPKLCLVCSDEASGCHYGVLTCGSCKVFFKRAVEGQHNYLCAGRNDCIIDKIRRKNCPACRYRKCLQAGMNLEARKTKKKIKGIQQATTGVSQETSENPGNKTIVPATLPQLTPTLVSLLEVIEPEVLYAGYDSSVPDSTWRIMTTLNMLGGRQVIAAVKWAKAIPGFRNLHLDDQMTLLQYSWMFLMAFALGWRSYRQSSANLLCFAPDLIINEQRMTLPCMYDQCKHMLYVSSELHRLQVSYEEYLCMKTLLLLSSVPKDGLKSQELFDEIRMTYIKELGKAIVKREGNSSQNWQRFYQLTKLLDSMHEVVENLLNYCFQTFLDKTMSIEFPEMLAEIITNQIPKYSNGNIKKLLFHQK
Cytochrome P450 3A4 (Homo sapiens), sequence (P08684 whole entry, looked up): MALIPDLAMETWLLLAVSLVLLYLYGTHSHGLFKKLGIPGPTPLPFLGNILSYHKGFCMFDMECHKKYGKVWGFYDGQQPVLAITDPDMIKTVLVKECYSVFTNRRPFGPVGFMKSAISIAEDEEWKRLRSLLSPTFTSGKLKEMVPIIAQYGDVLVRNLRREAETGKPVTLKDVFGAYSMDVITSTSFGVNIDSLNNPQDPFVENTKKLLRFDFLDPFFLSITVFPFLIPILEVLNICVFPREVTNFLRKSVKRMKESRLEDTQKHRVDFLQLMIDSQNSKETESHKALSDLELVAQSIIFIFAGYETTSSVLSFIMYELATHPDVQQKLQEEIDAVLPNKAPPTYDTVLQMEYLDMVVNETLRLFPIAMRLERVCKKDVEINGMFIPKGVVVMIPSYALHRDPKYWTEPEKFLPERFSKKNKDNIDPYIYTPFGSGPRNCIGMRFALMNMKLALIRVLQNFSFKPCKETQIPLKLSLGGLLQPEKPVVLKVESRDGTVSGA
Luciferin 4-monooxygenase (Photinus pyralis), sequence (P08659 whole entry, looked up): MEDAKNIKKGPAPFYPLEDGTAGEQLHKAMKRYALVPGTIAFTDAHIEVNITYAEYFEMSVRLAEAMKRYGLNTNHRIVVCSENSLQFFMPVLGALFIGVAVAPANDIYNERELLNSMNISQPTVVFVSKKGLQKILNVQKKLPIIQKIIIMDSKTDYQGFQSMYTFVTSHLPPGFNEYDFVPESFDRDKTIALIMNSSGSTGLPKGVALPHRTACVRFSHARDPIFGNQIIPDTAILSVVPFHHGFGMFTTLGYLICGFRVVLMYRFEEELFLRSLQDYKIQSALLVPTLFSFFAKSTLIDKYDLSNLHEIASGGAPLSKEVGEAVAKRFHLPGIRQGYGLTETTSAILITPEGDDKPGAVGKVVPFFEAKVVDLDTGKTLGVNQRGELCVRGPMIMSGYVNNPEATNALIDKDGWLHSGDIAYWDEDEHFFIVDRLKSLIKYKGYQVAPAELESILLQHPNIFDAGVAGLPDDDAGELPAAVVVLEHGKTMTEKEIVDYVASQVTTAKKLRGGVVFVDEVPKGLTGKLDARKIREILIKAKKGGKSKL

Regarding `O=[N+]([O-])O[C@H]1CO[C@H]2[C@H]1OC[C@@H]2O[N+](=O)[O-]`, the molecule was called inactive in [1], in test [4] and in [7]. Besides, the Potency result in test [2] and in test [8] was “inactive” each time. Besides, the activity change, negative = inhibition in test [3] was -5.68% (inactive); in test [9], -2.81% (inactive). The Potency in [5] and in test [6] was > 20.6 µM (inactive) throughout. In addition, the max response in test [9] (setting [16]) was -2.42%; in test [9] (setting [17]), -3.6%.
For the molecule `C=C1[C@@H]2C[C@@]3([C@H]1O)[C@H]1C[C@@H]4[C@@]5(C)CC[C@H](O)[C@]4([C@H]1N(CC)C5)[C@H]3C[C@H]2O`, the molecule was called inactive in test [1], in test [4] and in test [7]. The Potency entry in [2], in [8] and in test [10] was “inactive” each time. Moreover, the activity change, negative = inhibition in test [3] is -13% (inactive); in test [9], -1.27% (inactive). Further, the Potency in test [5] and in test [6] was > 20.6 µM (inactive) throughout. Moreover, the max response was -11.5% in [9] (setting [16]) and -13.2% in test [9] (setting [17]).
For the molecule `CN1CCc2cc3c(cc2[C@@H]1O)OCO3`, the molecule was called inactive in [1], in test [4] and in [7]. Further, the Potency entry in [2], in test [8] and in test [10] was “inactive” throughout. For the same molecule, the activity change, negative = inhibition was -5.65% (inactive) in test [3] and 0.396% (inactive) in [9]. The Potency in test [5] and in test [6] was > 20.6 µM (inactive) throughout. Also, the max response in [9] (setting [16]) turned out to be 4.41%; in test [9] (setting [17]) it was 3.98%.
Consider `CC(=O)O[C@H]1CC[C@@]2(C)C(=CC[C@@H]3[C@H]2CC[C@]2(C)C(=O)CC[C@H]32)C1`, for which the molecule was classed as inactive in [1], in [4] and in [7]. Besides, the Potency result (in test [2]; in [8]; in [11]; in test [13]; in test [14]; with C2A) was “inactive” in each case. Besides, the Potency entry with CP185 and in the test with FAB9 was “inactive” throughout. Besides, the results for the activity change, negative = inhibition in [3] and in test [9] were -13.7% (inactive) and -0.861% (inactive), respectively. For the same molecule, the Potency is > 20.6 µM (inactive) in test [5] and 12.6 µM (active) in test [12]. Moreover, the max response is -9.47% in test [9] (setting [16]) and -12.6% in [9] (setting [17]). Moreover, the activity, negative = inhibition in [15] (parasite line A) is 8.47% (inactive); in test [15] (parasite line B), 10.9% (inactive).
`CC[N@+]1(C)CCC[C@@H](OC(=O)C(O)(c2ccccc2)c2ccccc2)C1`: the call in [1] and in test [4] was inactive. Moreover, the Potency result in test [2] and in test [8] was “inactive” throughout. Besides, the activity change, negative = inhibition in test [3] was -31.8% (active); in [9] it was -4.06% (inactive). Moreover, the Potency in test [5] and in test [6] was > 20.6 µM (inactive) each time. Further, the max response in test [9] (setting [16]) is -4.84%; in test [9] (setting [17]), -5.77%.
Turning to `COC1=CC(=O)O[C@@H](/C=C\c2ccccc2)C1`, the molecule was classed as inactive in test [1], in test [4] and in test [7]. Further, the Potency is 3.16 µM (active) in test [2] and > 20.6 µM (inactive) in test [5]. The activity change, negative = inhibition in test [3] is -0.425% (inactive); in test [9], 1.1% (inactive). The Potency result in [8] and in test [10] was “inactive” each time. Further, the max response in [9] (setting [16]) is -5.23%; in [9] (setting [17]), -0.269%.
On to `CN1[C@H]2CC(=O)C[C@@H]1[C@@H](O)C2`, for which the result in test [1], in test [4] and in test [7] was inactive. The Potency entry in test [2], in [8] and in test [10] was “inactive” in each case. In addition, the activity change, negative = inhibition in [3] is -9.47% (inactive); in test [9] it was -5.66% (inactive). For the same molecule, the Potency in [5] and in test [6] was > 20.6 µM (inactive) in each case. The max response in test [9] (setting [16]) is -20.9%; in test [9] (setting [17]), -23.7%.
`COc1ccc(C[C@H]2c3cc(OC)c(OC)cc3CCN2C)cc1OC`: the molecule was classed as inactive in test [1], in [4] and in test [7]. Besides, the Potency entry in [2] and in [8] was “inactive” in each case. For the same molecule, the activity change, negative = inhibition in test [3] is -1.22% (inactive); in [9], 1.88% (inactive). The Potency was > 20.6 µM (inactive) and > 46 µM (inactive) in test [5]; > 20.6 µM (inactive) and > 46 µM (inactive) in test [6]. Further, the figures for the max response in [9] (setting [16]) and in test [9] (setting [17]) were 10% and 12.8%, respectively.
As for `C/C=C1\C[C@H](C)[C@@](O)(CO)C(=O)OCC2=CCN3CC[C@@H](OC1=O)[C@@H]23`, the molecule was called inactive in test [1], in test [4] and in test [7]. The Potency result in test [2] and in [8] was “inactive” in each case. Besides, the activity change, negative = inhibition in test [3] was -20.5% (inactive); in [9], 0.17% (inactive). Besides, the Potency in [5] and in [6] was > 20.6 µM (inactive) each time. Further, the max response in test [9] (setting [16]) was determined as 4.82%; in test [9] (setting [17]) it was 5.25%.
For `CCN1C[C@]2(C)CC[C@H](OC)[C@@]34[C@@H]2[C@H](OC(C)=O)[C@]2(OCO[C@@]25C[C@@H](OC)[C@@H]2C[C@@]3(O)[C@H]5[C@@H]2OC)[C@H]14`, the molecule was called inactive in test [1], in [4] and in test [7]. In addition, the Potency entry in test [2], in test [8], in [12] and in test [10] was “inactive” throughout. The activity change, negative = inhibition in test [3] was -4.41% (inactive); in test [9], -1.59% (inactive). In addition, the Potency in test [5] is > 20.6 µM (inactive). Further, the values for the max response in test [9] (setting [16]) and in test [9] (setting [17]) were -0.005% and 0.99%, respectively.
Consider `C[C@H]1CC[C@@]2(NC1)O[C@@H]1C[C@H]3[C@@H]4CC[C@@H]5C[C@@H](O)CC[C@@]5(C)[C@@H]4CC[C@]3(C)[C@@H]1[C@@H]2C`, for which the molecule was called inactive in test [1], in [4] and in test [7]. The Potency result in test [2], in test [8] and in test [10] was “inactive” in each case. For the same molecule, the figures for the activity change, negative = inhibition in [3] and in test [9] were 1.76% (inactive) and -2.33% (inactive), respectively. The max response was 0.178% in test [9] (setting [16]) and -2.87% in test [9] (setting [17]).

(Values after PubChem BioAssay (NCATS).)
